Screening data as filed in PubChem.
Sampled rows, rich in hits. Any-hit rate of the full collection: about 4.7%.
EBI2 antag: EBI2 (human) antagonism | P32249 | EBI2 beta-arrestin recruitment, luminescence, 7a,25-OHC stimulated | inhibition, % at 5 µM | 360,000 compounds, 0.81% hits | AID 651636; in the data active = inhibition above about 38%;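 note: enzyme fragment complementation signal reports receptor beta-arrestin coupling in cells; 0% = agonist plus DMSO wells and 100% = wells without agonist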
Target sequence (P32249 whole entry, looked up, the tested form may be a part): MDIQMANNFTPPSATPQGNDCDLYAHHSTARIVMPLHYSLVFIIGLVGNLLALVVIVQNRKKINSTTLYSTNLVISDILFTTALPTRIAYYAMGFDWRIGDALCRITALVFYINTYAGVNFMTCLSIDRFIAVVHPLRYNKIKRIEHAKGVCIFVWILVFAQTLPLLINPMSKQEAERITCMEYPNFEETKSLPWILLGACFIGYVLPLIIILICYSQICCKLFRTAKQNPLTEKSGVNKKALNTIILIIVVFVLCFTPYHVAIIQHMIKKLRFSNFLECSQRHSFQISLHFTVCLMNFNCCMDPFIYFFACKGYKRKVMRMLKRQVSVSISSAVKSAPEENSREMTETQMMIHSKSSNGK
TIM10 inh: growth inhibitors of TIM10 yeast strain; S. cerevisiae TIM10 strain growth, BacTiter-Glo luminescence, 24 h; inhibition, % at 10 µM; 330,000 compounds, 1.4% hits;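 active = inhibition of 40% or more at the single tested concentration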;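 note: wild-type TIM10 isogenic control strain grown at permissive 25 °C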
SKKanGAS inh: blocks kanamycin growth of S. pyogenes SKKanGAS strain; BacTiter-Glo, 6 h; inhibition, % at 7.5 µM; 300,000 compounds, 1.3% hits; AID 1662;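 active = mean replicate score, as percent of positive control median, at least 50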;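 note: strain carries kanamycin resistance gene driven by streptokinase promoter and grows in 40 µg/ml kanamycin; loss of luminescence reflects streptokinase promoter inhibition or plain growth inhibition; 0% = median of DMSO wells and 100% = positive control at its reference dose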
tim23-1 inh: tim23-1 yeast growth inhibition; AID 463212; S. cerevisiae tim23-1 growth, BacTiter-Glo luminescence, 24 h; 330,000 compounds, 1.3% hits; inhibition, % at 20 µM;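 active = growth inhibition of the mutant yeast at or above 50%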;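 note: temperature-sensitive mutant grown at 25 °C; plate controls were DMSO-treated mutant yeast for no effect and medium wells lacking yeast for full effect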
tim10-1 inh: tim10-1 yeast growth inhibition. S. cerevisiae tim10-1 ts strain growth, BacTiter-Glo, 24 h. inhibition, % at 20 µM. 330,000 compounds, 2.2% hits. AID 463190;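 active = inhibition of at least 40%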;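 note: mutant grown at 25 °C; 0% = DMSO wells with yeast and 100% = wells holding no yeast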
PfHsp90 set2: reduces growth (ATP signal) of yeast expressing P. falciparum Hsp90; S. cerevisiae expressing PfHsp90, BacTiter-Glo ATP, 48 h; yeast lacking PDR1 and PDR3 efflux regulators; inhibition, % at 9.4 µM; AID 504621; 310,000 compounds, 0.32% hits;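 active = every replicate shows inhibition above about 80%, whatever the replicate mean, limit read from the data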;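 note: 0% = DMSO neutral controls and 100% = 20 µM radicicol positive controls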
tim10-1 conf: tim10-1 yeast growth inhibition, confirmed | shares compounds with tim10-1 inh | S. cerevisiae tim10-1 ts strain growth, BacTiter-Glo, 24 h | inhibition, % at 20 µM | 7,400 compounds, 56% hits | AID 463213;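 active = inhibition of yeast growth at or above a set limit in either of two repeat tests at 20 µM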;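 note: tim10-1 mutant grown at permissive 25 °C to find synthetic lethal compounds; 0% = DMSO yeast wells and 100% = medium wells without yeast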
Active calls of the source: *; . = not tested or not shown.

SMILES	EBI2 antag	TIM10 inh	SKKanGAS inh	tim23-1 inh	tim10-1 inh	PfHsp90 set2	tim10-1 conf
CSc1ccccc1NC(=S)N/N=C/c1cccn1Cc1ccc(F)cc1	1	23	44	12	44*	-63	30
CC(C)/C(=N\NS(=O)(=O)c1ccc(Br)cc1)c1cccs1	4	21	14	36	41*	9	34*
COc1ccc(C2CC(c3ccccc3C(F)(F)F)=NN2c2ccc(S(N)(=O)=O)cc2)cc1 (centres undefined)	16	4	.	49	30	-21	.
Cc1ccc2c(c1)c1c3n2CCN(C(=O)CCl)C3CCC1 (centres undefined)	-15	6	-1	22	43*	14	30
O=C1C(=Cc2cccc(F)c2)Cc2ccccc21	1	.	.	.	.	.	.
Cc1cc(Nc2ccccc2Cl)nc(-c2ccccc2O)n1	12	21	0	32	53*	-20	41*
CC(=O)OCCc1c2ccccc2c(CCCN(C)C)c2ccccc12	-14	14	1	3	40*	12	28
CCn1nccc1C(=O)Nc1cc(Cl)cc(Cl)c1	-2	35	-2	41	41*	14	24
COc1ccc(-c2nnc(SCc3cc(C)ccc3C)n2N)cc1	-5	39	8	45	42*	1	39*
NC(=O)COC(=O)c1ccccc1Oc1ccccc1	5	-3	10	6	1	-8	.
Cc1ccc(S(=O)(=O)N2CCC(C(=O)OCCOc3cccc(C)c3)CC2)cc1	14	24	.	47	40	-1	.
CC1(C(=O)NS(=O)(=O)c2ccccc2OC(F)(F)F)CCN1C(=O)c1ccco1 (centres undefined)	2	.	.	.	.	.	.
CN(C)CCN=Cc1c(O)n(-c2ccc(S(=O)(=O)N3CCOCC3)cc2)c(=O)c2ccccc12	-8	-1	.	-13	-3	-7	.
CCOC(=O)/C=C/C(=O)Nc1ccc(S(=O)(=O)N2CCCCCC2)cc1	7	29	4	39	44*	.	34*
CCNC(=S)N/N=C(\C)c1cccc([N+](=O)[O-])c1	-12	29	-2	35	44*	6	26
Nc1ncnc2c1ncn2[C@@H]1O[C@H](C(=O)NCC2CCN(Cc3ccccc3)CC2)[C@@H](O)[C@H]1O	-8	.	.	.	.	.	.
S=C(Nc1ccc(Br)cc1)Nc1ccc2c(c1)OCCO2	11	15	-2	34	45*	5	3
CCNC(=O)C1(C)CCCN(C(=O)c2ccc3c(c2)C(C)(C)CCC3(C)C)C1 (centres undefined)	0	.	.	.	.	.	.
Nc1cc(S(=O)(=O)N2CCCCC2)ccc1N1CCCCC1	-6	24	.	34	45*	3	27
COC(=O)CCSc1nc(N2CCOCC2)c2c(c1C#N)CC(C)(C)OC2	-4	7	5	18	20	8	.
Cc1cc(C)c(CSc2ncc(-c3ccc([N+](=O)[O-])cc3)[nH]2)c(C)c1	19	39	73*	43	45*	-21	34*
N#Cc1ccccc1OCC(=O)Nc1nc(-c2ccccn2)cs1	0	.	.	.	.	.	.
CC(C)(C)c1ccc(C(=O)NNc2cc(N3CCCCC3)nc(N3CCCCC3)n2)cc1	12	23	25	34	40*	-61	36*
Cc1[nH]nc(-c2ccc(O)c(C)c2O)c1-c1cnn(-c2ccccc2)c1	19	37	-16	18	6	13	.
COc1cc(C)ccc1OCc1cc(C(=O)N2CCC(c3ccc(F)cc3)C2)no1 (centres undefined)	-4	19	14	33	41*	-5	27*
COCCCNC(=O)/C(C#N)=C/c1ccc(F)cc1	8	13	-10	48	42*	-12	27
COc1ccc2oc(=O)c(-c3csc(Nc4cccc(O)c4)n3)cc2c1	30	35	27	35	45*	103*	37*
Cc1sc(N2CCN(S(=O)(=O)c3ccc4c(c3)NC(=O)CO4)CC2)nc1-c1ccccc1	-2	11	20	-1	47*	-158	-20
Cn1cc(Cc2ccc(C(=O)N3CCCCC3)cn2)c2ccccc21	2	.	.	.	.	.	.
